Data from PubChem BioAssay (EPA / NIEHS).
Records with an inconclusive call do not appear. Activity calls are given as the source filed them. The calls were made as follows, unless noted: active = hit-call score of the fitted dose curve at least 0.9, where 1 is the maximum; inactive = score below 0.9.

Tested on: not listed separately
Test: Tanguay_ZF_120hpf_NC_legacy: (Legacy) Oregon State University Tanguay Lab 120 Hour Post-fertilization zebrafish Assay for Notochord and Tail Malformation (AID 2283656; active = hit-call score of the fitted dose curve at least 0.9, where 1 is the maximum)
Outline: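 Dechorionated 5D zebrafish, 1/well from 6 hpf; static exposure to 120 hpf, 28C, sealed, dark; final DMSO 0.64% v/v. NC scored binary (present/absent); dead embryos not scored. Fit vs DMSO baseline, gain direction.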

Row | SMILES | outcome
1 | OC[C@@H](O)[C@@H](O)[C@H](O)[C@H](O)CO | inactive
2 | NCCO | inactive
3 | O=C(O)Cc1ccccc1Nc1c(Cl)cccc1Cl | inactive

Tested on: Thyroperoxidase (TPO), gene 54314
Test: CCTE_Simmons_AUR_rTPO: CCTE's Amplex UltraRed Assay for Thyroperoxidase (TPO) Inhibition, Simmons Lab (AID 2283662; active = hit-call score of the fitted dose curve at least 0.9, where 1 is the maximum;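 also: potency for loss of signal meaning inhibition of peroxidase activity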)
Outline: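 Rat thyroid microsomes (5 ug protein) with 25 uM Amplex UltraRed and 300 uM H2O2 in 200 mM phosphate buffer, 30 min at 37C in dark; fluorescence 544/590 nm. Eight concentrations, 5 nM–87.5 uM final, 0.5% DMSO, triplicate biological replicates.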

Row | SMILES | AC50
4 | C=CCc1ccc(O)c(OC)c1 | 6.16 µM (active)
5 | CCNc1cccc(C)c1 | 12.1 µM (active)
6 | COc1ccc(C)cc1N | 1.23 µM (active)

Tested on: not listed separately
Test: CCTE_Simmons_CellTiterGLO_HEK293T: Viability Assessment in CCTE's Assays for Thyroperoxidase (TPO) Inhibition, Simmons Lab (AID 2283665; active = hit-call score of the fitted dose curve at least 0.9, where 1 is the maximum)
Outline: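 HEK293T cells in DMEM with 1% FBS were dosed with 8 concentrations (5 nM–87.5 uM final, 0.5% DMSO) for 24 hr at 37C; ATP content was read by CellTiter-Glo luminescence, loss-of-signal versus DMSO, three biological replicates.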

Row | SMILES | outcome
7 | C=CCc1ccc(O)c(OC)c1 | inactive
8 | CCNc1cccc(C)c1 | inactive
9 | COc1ccc(C)cc1N | inactive

Tested on: not listed separately
Test: Tanguay_ZF_120hpf_TR_legacy: (Legacy) Oregon State University Tanguay Lab 120 Hour Post-fertilization zebrafish Assay for Touch Response (AID 2283667; active = hit-call score of the fitted dose curve at least 0.9, where 1 is the maximum)
Outline: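 Tropical 5D wild-type zebrafish embryos were exposed statically in sealed, foil-covered plates at 28C until 120 hpf, with 0.64% (vol/vol) final DMSO. Touch response was scored as present or absent; embryos that died were not scored.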

Row | SMILES | outcome
10 | C[Si]1(C)O[Si](C)(C)O[Si](C)(C)O[Si](C)(C)O1 | inactive
11 | COc1ccc(S(=O)(=O)N2C(=O)[C@@](c3ccccc3OC)(N3C[C@H](O)C[C@H]3C(=O)N(C)C)c3cc(Cl)ccc32)c(OC)c1 | inactive
12 | CCCCCCCC=O | inactive
13 | CCCCOC(=O)CCCCCCCCC(=O)OCCCC | inactive
14 | Clc1cc(Cl)c(Cl)cc1Cl | inactive
15 | c1cc(-c2ccncc2)ccn1 | inactive
16 | NCCO | inactive

Tested on: not listed separately
Test: CCTE_Padilla_ZF_144hpf_TERATOSCORE: (Legacy) CCTE's 144 Hour Post-fertilization zebrafish Assay Teratoscore, Padilla Lab (AID 2283679);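 as to AC50: zebrafish embryos with chorions exposed by immersion from 6-8 hpf to 5 dpf with daily renewal; teratogenicity score from eye scoring of death hatching and malformations at 144 hpf; higher score means more developmental defects relative to DMSO baseline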
Outline: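 Larvae scored by eye at 144 hpf for death, hatching and malformations after a day in clean Hanks'. Before that, daily-renewed exposure at 80 uM (0.4% DMSO, 26C) from roughly 6-8 hpf through 5 dpf, 4 embryos per chemical.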

Row | SMILES | AC50 | outcome
17 | CCc1c(C(=O)NN2CCCCC2)nn(-c2ccc(Cl)cc2Cl)c1-c1ccc(Br)cc1 | 0.533 µM (active) | 
18 | COC(=O)c1ccc(O)cc1 |  | inactive
19 | FC(F)(F)C(F)(F)C(F)(F)C(F)(F)C(F)(F)C(F)(F)CCI | 31.3 µM (active) | 
20 | C=CCOC(=O)c1ccccc1C(=O)OCC=C | 16.6 µM (active) | 
21 | Oc1ccc2c(c1)OC[C@@H](N1CCC(O)(c3ccc(F)cc3)CC1)[C@H]2O | 1.46 µM (active) | 
22 | CNCc1cc(F)ccc1Oc1ccc(Cl)c(Cl)c1 | 15.7 µM (active) | 
23 | O=C(O)Cc1ccccc1Nc1c(Cl)cccc1Cl | 4.79 µM (active) | 

Tested on: not listed separately
Test: STM_H9_OrnithineISnorm_perc: Stemina devTOX quickPredict H9 human embryonic stem cell (hESC)-based Assay for Ornithine (ORN) Metabolite Biomarker, Normalized (AID 2283712);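 also: ornithine released into spent medium during last day measured by mass spectrometry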
Outline: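 Undifferentiated pluripotent H9 hESCs were exposed to compound for 72h, with media and compound replaced every 24h. Ornithine in final 24-h conditioned media was measured by UPLC-HRMS, normalized to 13C-labeled spike-in standard and to median 0.1% DMSO control.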

Row | SMILES | AC50 | outcome
24 | COC(=O)c1ccc(O)cc1 | 0.091 µM (active) | 
25 | CCCCc1ccc2c(n1)[C@@H](c1ccc(OC)cc1C[C@H](C)C(=O)O)[C@H](C(=O)O)[C@H]2c1ccc2c(c1)OCO2 |  | inactive
26 | NC(=O)Cn1c(=O)cc(CCN2CCN(c3nccc4sccc34)CC2)c2ccc(F)cc21 | 0.0187 µM (active) | 
27 | COc1ccc(S(=O)(=O)N2C(=O)[C@@](c3ccccc3OC)(N3C[C@H](O)C[C@H]3C(=O)N(C)C)c3cc(Cl)ccc32)c(OC)c1 | 5.99 µM (active) | 
28 | Cc1nc(-c2ccc3c(c2)CCN(CCC2CCC(NC(=O)/C=C/c4ccc(F)cc4)CC2)CC3)no1 (stereo unspecified) |  | inactive
29 | CC(CO)OC(C)CO (stereo unspecified) (tested in a mixture with another compound) |  | inactive
30 | OC[C@@H](O)[C@@H](O)[C@H](O)[C@H](O)CO |  | inactive
31 | O=C(O)Cc1ccccc1Nc1c(Cl)cccc1Cl |  | inactive

Tested on: not listed separately
Test: STM_H9_CystineISnorm_perc: Stemina devTOX quickPredict H9 human embryonic stem cell (hESC)-based Assay for Cystine (CYSS) Metabolite Biomarker, Normalized (AID 2283713)
Outline: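 Undifferentiated H9 hESCs were exposed to compound for 72h, with medium and compound replaced every 24h. Final-24h conditioned medium was deproteinized and analyzed by UPLC-HRMS. Cystine EIC area was normalized to spiked C13 standard and 0.1% DMSO median.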

Row | SMILES | outcome | AC50
32 | COC(=O)c1ccc(O)cc1 | inactive | 
33 | CCCCc1ccc2c(n1)[C@@H](c1ccc(OC)cc1C[C@H](C)C(=O)O)[C@H](C(=O)O)[C@H]2c1ccc2c(c1)OCO2 | inactive | 
34 | NC(=O)Cn1c(=O)cc(CCN2CCN(c3nccc4sccc34)CC2)c2ccc(F)cc21 | inactive | 
35 | C=CCOC(=O)c1ccccc1C(=O)OCC=C |  | 53.5 µM (active)
36 | COc1ccc(S(=O)(=O)N2C(=O)[C@@](c3ccccc3OC)(N3C[C@H](O)C[C@H]3C(=O)N(C)C)c3cc(Cl)ccc32)c(OC)c1 | inactive | 
37 | Cc1nc(-c2ccc3c(c2)CCN(CCC2CCC(NC(=O)/C=C/c4ccc(F)cc4)CC2)CC3)no1 (stereo unspecified) | inactive | 
38 | CC(CO)OC(C)CO (stereo unspecified) (tested in a mixture with another compound) | inactive | 
39 | OC[C@@H](O)[C@@H](O)[C@H](O)[C@H](O)CO | inactive | 
40 | O=C(O)Cc1ccccc1Nc1c(Cl)cccc1Cl | inactive | 

Tested on: not listed separately
Test: STM_H9_OrnCyssISnorm_ratio: Stemina devTOX quickPredict H9 human embryonic stem cell (hESC)-based Assay for Ornithine (ORN):Cystine (CYSS) Ratio (AID 2283714; active = hit-call score of the fitted dose curve at least 0.9, where 1 is the maximum)
Outline: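 Undifferentiated H9 hESCs were exposed to compound for 72h with media and chemical replaced every 24h. Final 24-h conditioned media were deproteinized and analysed by UPLC-HRMS. ORN and CYSS peak areas were normalized to C13 internal standards and the ratio taken versus 0.1% DMSO.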

Row | SMILES | outcome | AC50
41 | COC(=O)c1ccc(O)cc1 | inactive | 
42 | NC(=O)Cn1c(=O)cc(CCN2CCN(c3nccc4sccc34)CC2)c2ccc(F)cc21 | inactive | 
43 | C=CCOC(=O)c1ccccc1C(=O)OCC=C |  | 41.3 µM (active)
44 | COc1ccc(S(=O)(=O)N2C(=O)[C@@](c3ccccc3OC)(N3C[C@H](O)C[C@H]3C(=O)N(C)C)c3cc(Cl)ccc32)c(OC)c1 | inactive | 
45 | OC[C@@H](O)[C@@H](O)[C@H](O)[C@H](O)CO | inactive | 
46 | O=C(O)Cc1ccccc1Nc1c(Cl)cccc1Cl | inactive | 

Read-out: not listed separately
Test: CEETOX_H295R_MTT_cell_viability: Viability Assessment in the CeeTox HT-H295R MTT Assay (AID 2283718);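 as to AC50: curve fitted both ways so AC50 may mark viability loss or gain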
Outline: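 H295R cells prestimulated 48 h with 10 uM forskolin, then exposed 48 h to test chemical (0.1% DMSO final). Viability by MTT (0.5 mg/ml, 4 h, 37 C), absorbance 570/650 nm; percent change versus DMSO, bidirectional fit.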

Row | SMILES | outcome | AC50
47 | C=CCc1ccc(O)c(OC)c1 | inactive | 
48 | COC(=O)c1ccc(O)cc1 | inactive | 
49 | NC(=O)Cn1c(=O)cc(CCN2CCN(c3nccc4sccc34)CC2)c2ccc(F)cc21 | inactive | 
50 | C=CCOC(=O)c1ccccc1C(=O)OCC=C | inactive | 
51 | COc1ccc(S(=O)(=O)N2C(=O)[C@@](c3ccccc3OC)(N3C[C@H](O)C[C@H]3C(=O)N(C)C)c3cc(Cl)ccc32)c(OC)c1 |  | 3.43 µM (active)
52 | Oc1ccc2c(c1)OC[C@@H](N1CCC(O)(c3ccc(F)cc3)CC1)[C@H]2O | inactive | 
53 | Nc1ccc2c(c1)C(=O)c1ccccc1C2=O | inactive | 
54 | COc1ccc(C)cc1N | inactive | 
55 | Cc1nc(-c2ccc3c(c2)CCN(CCC2CCC(NC(=O)/C=C/c4ccc(F)cc4)CC2)CC3)no1 (stereo unspecified) | inactive | 
56 | c1cc(-c2ccncc2)ccn1 | inactive | 
